From PubChem BioAssay AID624305 (National Center for Advancing Translational Sciences (NCATS), 2012) come the findings set out here.

Results filed as inconclusive are left out. Values without a mark were called inactive. Calls of active or inactive are those of the source. Calls follow the shape of the dose curve; as a rule, active = well fitted activation curve with a large enough effect; inconclusive = small, poorly fitted or top-dose-only effect; inactive = no such curve, though single readings can be large or run the other way.
Potency is read from the fitted curve at half-maximal effect.

The assay can be described thus: qHTS assay for re-activators of p53 using a Luc reporter: Hit Validation. Also: nearly all actives have a fitted effect of over 75% in size. As to activation: 0% is about no effect. The following applies: p53-responsive luciferase reporter cells, luminescence, H1299 line expressing heat-sensitive Ala138Val p53; series mostly up to 46.1 µM. The essentials: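 H1299 (p53-null) cells stably carrying p53-A138V and a BP100-luciferase reporter, 1000 cells/well, treated 24 h at 37 deg C. Compounds at several concentrations, 1:5 dilution; nocodazole control; luminescence read after 10 min with detection reagent.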
With `c1ccc(Oc2cc(-n3cncn3)ncn2)cc1`, the Potency result is “inactive”.
As to `Cc1ccc(C(=O)NC2CC2)cc1S(=O)(=O)N1CCOCC1`, the Potency result was “inactive”.
Same read-out and setting: the figure for `CCCOc1ccc(-c2cc3onc(-c4ccccc4)c3c(=O)n2C)cc1` is 5800 nM (active).
For the molecule `Cc1ccc2nc(N3C(=O)C(O)=C(C(=O)c4ccc(C)o4)C3c3ccco3)sc2c1` (stereo not drawn), the Potency result is “inactive”.
The same measure, in the same setting: the figure for `COc1cccc(-c2nc3cc(C)ccc3o2)c1` is 411 nM (active); for `Cc1cccc(C(=O)OCC(=O)N2CCCCCC2)c1O` it is 5170 nM (active); for `CCCCCCC[C@@H](C/C=C/CCC(=O)N(C)C/C(=C/Cl)C/C(=C\C(=O)N1CC(OC)=CC1=O)OC)OC` it is 5800 nM (active).
Still for that read-out and setting: the entry for `Cc1cccc(NC2SC(=O)N(c3ccccc3)C2=O)c1` (stereo not drawn) is “inactive”.
The same measure, in the same setting: the entry for `COc1cc(NC(=O)CN2C(=O)COc3ccc(S(=O)(=O)N4CCCC4)cc32)cc(OC)c1` is “inactive”; for `Cc1ccc(-c2nc(-c3cccnc3)no2)c(C)c1` it is 4610 nM (active).
On to `C=CCOc1c(Br)cc(CNCCCN2CCOCC2)cc1OC`, for which the Potency entry is “inactive”.
Same read-out and setting: the figure for `CC1(C)Oc2ccc(NC(=O)C3COc4ccccc4O3)cc2O1` (stereo not drawn) is 1300 nM (active); for `O=C(COc1ccc(F)cc1Cl)NC1CCCCCC1` it is 7310 nM (active).
As to `C=Cc1ccc(Cn2c(=O)n(CCCOC)c(=O)c3sccc32)cc1`, the Potency entry was “inactive”.
Turning to `NC(=NCc1ccccc1)c1cccc([N+](=O)[O-])c1`, the Potency result was “inactive”.
Same read-out and setting: in the case of `Cc1ncsc1C(=O)Nc1nc2c(s1)CCCC2` it was 1840 nM (active); in that of `COc1ccc(NC(=O)CN(C)CC(=O)Nc2ccccc2SC)cc1`, “inactive”.
Regarding `Cc1cccc(C)c1NC(=O)CC(NCc1ccco1)C(=O)O` (stereo not drawn), the activation is -13.7% [at 9.22 µM].
In the case of `COc1ccccc1-c1nc(-c2ccc(Br)o2)no1`, the Potency was 366 nM (active).
Turning to `CC(=O)c1cc2c(C)c(C(=O)c3ccccc3)oc2cc1O`, the Potency was 411 nM (active).
As to `CCCCn1c(O)c(N=Nc2ccccc2O)c2ccccc21`, the Potency result is “inactive”.
Consider `COc1ccc(N=C(N)SCc2ccccn2)cc1`, for which the Potency result was “inactive”.
In the case of `COC(=O)c1sccc1N/N=C/c1cccc(OC)c1O`, the Potency was 146 nM (active).
`Cc1ccc(NC(=S)NCC2CCCO2)c(OC(F)F)c1` (stereo not drawn): the Potency entry was “inactive”.
The same measure, in the same setting: in the case of `COc1cc(CN2CCCCC2C(=O)Nc2ccc(Oc3ccccc3)nc2)ccc1O` (stereo not drawn) it was “inactive”.
For the molecule `CN(C)c1cccc(C(=O)NNC(=O)CN2C(=O)C3CC=CCC3C2=O)c1` (stereo not drawn), the Potency is 2310 nM (active).
Turning to `Clc1ccc(-c2cn3cc(Br)ccc3n2)cc1Cl`, the Potency is 206 nM (active).
For the molecule `O=C(Cc1ccccc1)NCc1ccc(F)cc1`, the Potency result is “inactive”.
Still for that read-out and setting: in the case of `O=C(/C=C/c1cccs1)Nc1ccc(Br)cn1` it was 1840 nM (active).
For the molecule `O=C(Cn1cc(SCc2ccc(F)cc2)c2ccccc21)N1CCOCC1`, the Potency entry was “inactive”.
Consider `Cc1ccc(-n2c(C)cc(C(=O)CSc3nnc4ccccn34)c2C)cc1`, for which the Potency is 6510 nM (active).
`O=C(/C=C/c1ccccc1)NC1CCSC1=O` (stereo not drawn): the activation is 23.4% [at 9.22 µM].
As for `CC(=O)N(C)c1ccc(NC(=O)CCN2C(=O)c3ccccc3C2=O)cc1`, the Potency result was “inactive”.
Take `O=C(/C=C/c1cnc2ccccc2n1)NC12CC3CC(CC(C3)C1)C2`: the Potency was 9200 nM (active).
As for `C(=N\Nc1nc2ccccc2s1)/c1ccc2c(c1)OCO2`, the Potency is 2590 nM (active).
`COc1ccc(-c2nnc(SCC(=O)/C(C#N)=C(\C)N)o2)cc1`: the Potency is 326 nM (active).
On the same count and under the same terms, the entry for `O=C(N/N=C/c1sc(=O)[nH]c1-[n+]1ccc2ccccc2c1)c1ccccc1[O-]` is “inactive”; for `CC(C)c1ccc(NC(=O)c2snc3ccc(Cl)cc23)cc1` it is 5800 nM (active).
